Reference: the supplement of paper PMC8285479
Counter-ions that a name gives are not always drawn. ± gives the standard deviation of the averaged measurements. The full ranking holds about 1,900 compounds; the median of “normalised cell viability (NPI; 0 = phenylarsine oxide control, 1 = DMSO control)” is about 1, and the lowest 2% start at about 0.039. Shown is part of a subset that was picked to be rich in the lowest values.

Tested on: NCI-H1944
Assay: normalised cell viability (NPI; 0 = phenylarsine oxide control, 1 = DMSO control) (fraction of DMSO control); NCI-H1944 is a non-small cell lung cancer line; higher = more viable cells (less compound toxicity)
Conditions: 6 days
[1] = glucocorticoid arm: hydrocortisone 2.75 uM co-treatment, compound 1 µM
[2] = glucocorticoid arm: hydrocortisone 2.75 uM co-treatment, compound 5 µM
[3] = glucocorticoid arm: hydrocortisone 2.75 uM pre-treated 2 days and continued, compound 1 µM
[4] = glucocorticoid arm: hydrocortisone 2.75 uM pre-treated 2 days and continued, compound 5 µM
[5] = glucocorticoid arm: vehicle, compound 1 µM
[6] = glucocorticoid arm: vehicle, compound 5 µM
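Also: CTB read-out in 384-well plates, triplicate wells, NPI normalised per plate against 1 µM phenylarsine oxide (0) and 0.1% DMSO (1) controls.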

| Compound | normalised cell viability [1] | normalised cell viability [2] | normalised cell viability [3] | normalised cell viability [4] | normalised cell viability [5] | normalised cell viability [6] |
| --- | --- | --- | --- | --- | --- | --- |
| CN/C(=N\c1ccc(C2=NNC(=O)CC2C)cc1)NC#N (centres undefined) | 0.9943 ± 0.0046 | 0.992 ± 0.018 | 0.875 ± 0.22 | 0.9957 ± 0.0051 | 0.995 ± 0.005 | 0.997 ± 0.0052 |
| CCN1C(=CC(C)=O)Sc2ccc(OC)cc21 | 0.982 ± 0.01 | 0.823 ± 0.013 | 0.994 ± 0.017 | 0.839 ± 0.021 | 1.01 ± 0.01 | 0.983 ± 0.017 |
| Cc1cc(N2CCOCC2)cc2[nH]c(-c3c(NCC(O)c4cccc(Cl)c4)cc[nH]c3=O)nc12 (centres undefined) | 0.277 ± 0.0085 | 0.205 ± 0.011 | 0.3733 ± 0.0021 | 0.267 ± 0.0095 | 0.753 ± 0.051 | 0.263 ± 0.036 |
| CCCCCCCCCCCCCCCC(=O)NCC(COP(=O)([O-])OCC[N+](C)(C)C)OCC (racemic) [rac-2-Ethoxy-3-hexadecanamido-1-propylphosphocholine] | 1.01 ± 0.01 | 1.09 ± 0.023 | 1.007 ± 0.0058 | 1.113 ± 0.0058 | 1.013 ± 0.0058 | 1.02 ± 0.011 |
| CN1CCC[C@@H]1Cc1c[nH]c2ccc(CCS(=O)(=O)c3ccccc3)cc12 [Eletriptan HBr] | 1.013 ± 0.0058 | 1.03 ± 0.015 | 1.01 ± 0.01 | 1.02 ± 0.021 | 1.002 ± 0.0067 | 1.002 ± 0.0072 |
| COc1ccccc1N1CCN(CCCCNC(=O)c2ccc3ccccc3c2)CC1 | 0.9887 ± 0.0098 | 0.984 ± 0.026 | 0.998 ± 0.014 | 0.988 ± 0.032 | 0.9913 ± 0.0029 | 0.961 ± 0.033 |
| COc1ccc(NC(=O)c2ccc(-c3ccc(-c4noc(C)n4)cc3C)cc2)cc1N1CCN(C)CC1 | 1.006 ± 0.0063 | 0.000294 ± 0.00029 | 1.02 ± 0.01 | 0.00887 ± 0.01 | 0.9987 ± 0.0023 | 0.000181 ± 0.0015 |
| CCCCCCCCCCCCCCCc1cccc(O)c1C(=O)O [Anacardic acid] | 1 ± 0.015 | 1.02 ± 0.0063 | 1.01 ± 0.012 | 1.02 ± 0.022 | 1 ± 0.024 | 1.01 ± 0.019 |
| S=C(S)N1CCCC1 [Ammonium pyrrolidinedithiocarbamate] | 1 ± 0.015 | 0.994 ± 0.024 | 1.01 ± 0.018 | 1.004 ± 0.01 | 1.002 ± 0.0076 | 0.416 ± 0.095 |
| N=c1ccn2c(n1)O[C@H]1[C@H](O)[C@@H](CO)O[C@H]12 [Ancitabine hydrochloride] | 0.16 ± 0.012 | 0.103 ± 0.012 | 0.652 ± 0.079 | 0.211 ± 0.0064 | 0.0511 ± 0.0082 | 0.0465 ± 0.00057 |
| CS(=O)(=O)N1CCc2c(-c3cnc(N)nc3)nc(N3CCOCC3)nc21 | 0.528 ± 0.021 | 0.513 ± 0.01 | 0.552 ± 0.058 | 0.627 ± 0.034 | 0.491 ± 0.024 | 0.651 ± 0.064 |
| Nc1cc(C(F)(F)F)c(-c2cc(N3CCOCC3)nc(N3CCOCC3)n2)cn1 | 0.6 ± 0.048 | 0.203 ± 0.0045 | 0.713 ± 0.038 | 0.411 ± 0.029 | 0.613 ± 0.059 | 0.0297 ± 0.0061 |
| FC(F)c1nc2ccccc2n1-c1nc(N2CCOCC2)nc(N2CCOCC2)n1 | 0.649 ± 0.029 | 0.627 ± 0.013 | 0.603 ± 0.038 | 0.702 ± 0.054 | 0.691 ± 0.048 | 0.831 ± 0.028 |
| CSc1nc(N)c2ncn([C@@H]3O[C@H](COP(=O)(O)OP(=O)(O)O)[C@@H](O)[C@H]3O)c2n1 [2-Methylthioadenosine diphosphate trisodium] | 1.007 ± 0.0058 | 1.02 ± 0.026 | 1.01 ± 0.012 | 1.06 ± 0.082 | 0.9917 ± 0.0072 | 1 ± 0.017 |
| C[C@@H]1C(=O)O[C@H]2C[C@@]34[C@H]5C[C@@H](C(C)(C)C)[C@]36[C@@H](OC(=O)[C@@H]6O)O[C@@]4(C(=O)O5)[C@]21O [Ginkgolide A] | 0.9947 ± 0.0084 | 0.986 ± 0.01 | 0.994 ± 0.016 | 0.997 ± 0.02 | 1.002 ± 0.0072 | 0.9947 ± 0.0051 |
| CCc1c(C(=O)NCCc2ccc(N3CCCCC3)cc2)[nH]c2ccc(Cl)cc12 | 1.01 ± 0.018 | 0.993 ± 0.021 | 1.027 ± 0.0058 | 0.999 ± 0.011 | 1 ± 0.0095 | 0.982 ± 0.012 |
| NCC=CC(=O)O (stereo in doubt) [cis-4-Aminocrotonic acid] | 0.992 ± 0.0092 | 0.993 ± 0.015 | 0.9857 ± 0.0042 | 0.9765 ± 0.0092 | 0.973 ± 0.0079 | 0.9753 ± 0.0086 |
| C[C@H]1C[C@H]2[C@@H]3CCC4=CC(=O)C=C[C@]4(C)[C@@]3(Cl)[C@@H](O)C[C@]2(C)[C@@]1(O)C(=O)CO [Beclomethasone] | 0.998 ± 0.0017 | 1.02 ± 0.01 | 1.01 ± 0.01 | 1 | 0.803 ± 0.031 | 0.738 ± 0.039 |
| CCCCN(Cc1ccc(C(=O)NO)cc1)C(=O)Nc1ccccc1 [Nexturastat A] | 0.949 ± 0.017 | 0.9863 ± 0.0097 | 0.97 ± 0.02 | 0.963 ± 0.027 | 1.001 ± 0.009 | 0.967 ± 0.014 |
| CC(C)[C@H](C(=O)Nc1ccc(C(=O)NO)cc1)c1ccccc1 | 0.752 ± 0.021 | 0.00258 ± 0.00047 | 0.897 ± 0.021 | 0.00754 ± 0.0016 | 0.172 ± 0.0081 | 0.00052 ± 0.00049 |
| N#CC(=C(/N)Sc1ccccc1N)/C(C#N)=C(\N)Sc1ccccc1N | 1.02 ± 0.011 | 1.08 ± 0.025 | 0.976 ± 0.016 | 1.01 ± 0.027 | 1.023 ± 0.0058 | 1.02 ± 0.015 |
| CC#CCOC(=O)c1c(C)nc2sc3c(c2c1N)CCC(O)C3 (centres undefined) | 1.02 ± 0.021 | 1 ± 0.019 | 1.03 ± 0.038 | 1.03 ± 0.017 | 1.013 ± 0.0058 | 1.013 ± 0.0058 |
| COC1=C(OC)C(=O)c2ccccc2C1=O [2,3-Dimethoxy-1,4-naphthoquinone] | 0.994 ± 0.01 | 0.905 ± 0.047 | 0.994 ± 0.0066 | 0.956 ± 0.01 | 0.997 ± 0.0027 | 0.8913 ± 0.0032 |
| CCCCCC[C@@H]([C@@H](C)O)n1cnc2c(N)ncnc21 [erythro-9-(2-Hydroxy-3-nonyl)adenine hydrochloride] | 0.999 ± 0.001 | 0.992 ± 0.024 | 0.987 ± 0.012 | 0.997 ± 0.023 | 0.973 ± 0.0053 | 0.9777 ± 0.0055 |
